{
  "source": "PubChem BioAssay (NCI)",
  "note": "About 83,000 compounds went through this panel and 20% of them were active in at least one assay; those are over-represented in the sample as a whole.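 Growth was measured after 48 h exposure to one concentration of compound in 96-well plates. Values under 10 count as active.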 Values without a mark were called inactive. Calls of active or inactive are those of the source.",
  "data": [
    {"tested_on": "MDA-MB-468 breast", "test": "NCI-60 one-dose screen, 48 h (100 = growth as untreated, 0 = no growth, -100 = all killed)", "settings": "10 µM unless noted", "values": [
      {"smiles": "CCOc1ccc(S(=O)(=O)Nc2ccc3c(c2)N(S(=O)(=O)CC)CCC3)cc1", "growth": "85.4%"},
      {"smiles": "CCOC(=O)CC(C#N)(CC(=O)OCC)C(=O)OCC", "growth": "96.9%"},
      {"smiles": "CC/C(=N/NC(N)=O)c1ccccc1", "growth": "103%"},
      {"smiles": "COc1cc2c3c(n([C@@H]4CCOC4)c(=O)c2cc1OC)-c1cc2c(cc1C3=O)OCO2", "growth": "11.2%"},
      {"smiles": "CC(=O)OC[C@]12CC[C@@H](C(=O)/C=C/c3cccnc3)[C@@H]1[C@H]1CC[C@@H]3[C@@]4(C)CC[C@H](OC(C)=O)C(C)(C)[C@@H]4CC[C@@]3(C)[C@]1(C)CC2", "growth": "-44% (active)"},
      {"smiles": "Cc1cccc2sc(/N=C(\\N)C(Cl)(Cl)Cl)nc12", "growth": "110%"},
      {"smiles": "Cn1cc(-c2csc(-c3cn(C)c4ncccc34)n2)c2cc(F)cnc21", "growth": "-10.1% (active)"},
      {"smiles": "Cn1cc(-c2cc3ncnc(Nc4ccc(CC(=O)Nc5nc(C(C)(C)C)cs5)cc4)c3s2)cn1", "growth": "31.2%"},
      {"smiles": "CCOC(=O)/C(C#N)=C1/C(=O)Nc2ccccc21", "growth": "134%"},
      {"smiles": "COc1cc(C(=O)/C=C/c2cn(-c3ccccc3)nc2-c2cccc(Nc3ccnc4cc(Cl)ccc34)c2)cc(OC)c1OC", "growth": "71.7%"},
      {"smiles": "CC(=O)O[C@]1(C)C[C@H](O)[C@]2(O)C=CO[C@H](O[C@@H]3O[C@H](CO)[C@@H](O)[C@H](O)[C@H]3O)[C@@H]21", "growth": "96.8%"},
      {"smiles": "COC(=O)c1c(C)nc(C)c2c1C(=O)C=C(NCc1ccccc1)C2=O", "growth": "53.9%"},
      {"smiles": "Cc1ccc(Cc2cnc(NC(=O)c3cc(C)oc3C)s2)cc1", "growth": "31.5%"},
      {"smiles": "C#CCOc1cccc(Nc2ncnc3ccc(NC(=O)C=C)cc23)c1", "growth": "-25.7% (active)"},
      {"smiles": "Oc1ccc(CSc2nnc(-c3cnccn3)n2-c2ccccc2)c2cccnc12", "growth": "5.53% (active)"},
      {"smiles": "CC12O[C@H](C[C@@H](O)[C@H]1O)n1c3ccccc3c3c4c(c5c6ccccc6n2c5c31)C(=O)N(CCCN)C4=O", "growth": "17.1%"},
      {"smiles": "COc1cc(/C=N/n2c(CN3CCOCC3)nc3ccccc3c2=O)cc(OC)c1OC", "growth": "109%"},
      {"smiles": "Cc1ccc(-n2cc(/C=N/NC(=O)c3ccncc3)c(-c3ccc(S(C)(=O)=O)cc3)n2)cc1", "growth": "100%"},
      {"smiles": "COc1ccc2oc(-c3ccc(Cl)cc3)c(N3CCN(C)CC3)c2c1", "growth": "-53.5% (active)"},
      {"smiles": "COc1ccc2c(ccn2C(=O)N2c3ccccc3Sc3ccccc32)c1", "growth": "21.8%"},
      {"smiles": "Nc1ncc(-c2ccc3ncnc(Nc4cccc(Cl)c4)c3c2)cn1", "growth": "-26.4% (active)"},
      {"smiles": "COc1ccc([C@@H]2[C@@H](Oc3ccccc3)C(=O)N2c2cc(OC)c(OC)c(OC)c2)cc1F", "growth": "4.05% (active)"},
      {"smiles": "CC(C)(C)N1CCC1C(N)=O", "note": "(stereo not given)", "growth": "108%"},
      {"smiles": "CC(C)=CCNc1ncnc2c1ncn2C1OC(CO)C(O)C1O", "note": "(stereo not given)", "growth": "-44.4% [1 mM] (active)"},
      {"smiles": "Nc1cc2c(cc1Cl)-c1ccc(Cl)cc1C2=O", "growth": "86.1%"},
      {"smiles": "C=CCc1c2c(c(OC)c3ccoc13)C(=O)/C(=C/c1ccccc1OC)O2", "growth": "-3.89% (active)"},
      {"smiles": "CC(NCCC(c1ccccc1)c1ccccc1)c1ccccc1", "note": "(stereo not given)", "growth": "49%"},
      {"smiles": "Cc1ccc(N2CCN(C(=S)c3cccs3)CC2)cc1", "growth": "88.7%"},
      {"smiles": "C[n+]1c2ccccc2nc2ccc(NCCO)cc21", "growth": "94%"},
      {"smiles": "CCCc1[nH]c(-c2cc(N)ccc2Cl)c2c1C(=O)CCCC2", "growth": "93.7%"},
      {"smiles": "COc1cc(C)ccc1Oc1nc(Nc2ccc(N3CCOCC3)cc2)ncc1NC(=O)Nc1cc(C(F)(F)F)cc(C(F)(F)F)c1", "growth": "72.8%"},
      {"smiles": "Cc1ccc(OCCOCCOCCOCCOc2ccc(C)n(O)c2=S)c(=S)n1O", "growth": "-13.8% (active)"},
      {"smiles": "Cc1ccc(C)c(-c2csc(Nc3ccc(C)c(C)c3)n2)c1", "growth": "14.5%"},
      {"smiles": "CCCCCCCCSc1ncnc2c1ncn2CO", "growth": "11.9%"},
      {"smiles": "CCOC(=O)c1[nH]c(C)c(C(C)=O)c1C", "growth": "87.2%"},
      {"smiles": "Cc1cc(=O)c2cc3nc(-c4cccnc4)oc3c(Br)c2o1", "growth": "96.4%"},
      {"smiles": "NC(=O)c1noc(C(=O)c2ccccc2)c1N", "growth": "95.5%"},
      {"smiles": "CCOC(=O)/C(O)=C(\\C=N\\C(=S)Nc1ccc(Cl)c(Cl)c1)C(=O)OCC", "growth": "102%"},
      {"smiles": "CC[C@@H](C)OC(=O)c1nn(C(C)=O)c2ccccc12", "growth": "82.4%"},
      {"smiles": "CC(C)(C)C1CCC(=NO)CC1", "note": "(stereo not given)", "growth": "94%"}
    ]}
  ]
}
